Experimental data reported in PubChem BioAssay AID651956 (Broad Institute, 2012).
Measured potencies and affinities stand elsewhere. Records with an inconclusive call do not appear. Active and inactive are the calls of the source.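 The calls were made as follows: active = in every test run, a fitted half-maximal concentration for signal decrease at or below twice the highest tested concentration; inconclusive = runs disagree, flat 30 to 70% decrease, or poor fit; inactive = the rest.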

Test: miR-122 activators in hepatoma reporter cells, dose response, cell-based, Huh7 psiCHECK-miR122, Renilla luciferase, cherry-picked (AID 651956);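 also: Renilla luciferase from a miR-122 sensor reporter so lower signal means miR-122 activation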
Conditions: 48 h; series mostly up to 35 µM

| Compound | outcome |
| --- | --- |
| O=C1NC(=O)N(CCC2=CCCCC2)C(=O)/C1=C\c1cccs1 | inactive |
| COc1ccc(C2SCC(=O)Nc3c2c(=O)[nH]n3C2CCCCCC2)cc1 (centres undefined) | inactive |
| O=C(c1ccco1)c1cn(Cc2ccccc2Cl)c2ccccc12 | inactive |
| COc1ccc2c(c1)c(CCN)c(C)n2Cc1ccccc1 | inactive |
